# Measurements: PubChem BioAssay (Tox21)
# Results filed as inconclusive are left out. Active and inactive are the calls of the source. The call rests on the fitted dose curve; in most records, active means well fitted inhibition curve with a large enough effect in the signal ratio in the repeat runs (not every such curve was filed as active); inconclusive means weak or mixed curves, or effect the other way; inactive means no such curve, though single readings can be large or run the other way; the % refers to the signal ratio.
# Molecular target: Androgen receptor (Homo sapiens) (UniProt P10275)
# Sequence (P10275 whole entry, looked up): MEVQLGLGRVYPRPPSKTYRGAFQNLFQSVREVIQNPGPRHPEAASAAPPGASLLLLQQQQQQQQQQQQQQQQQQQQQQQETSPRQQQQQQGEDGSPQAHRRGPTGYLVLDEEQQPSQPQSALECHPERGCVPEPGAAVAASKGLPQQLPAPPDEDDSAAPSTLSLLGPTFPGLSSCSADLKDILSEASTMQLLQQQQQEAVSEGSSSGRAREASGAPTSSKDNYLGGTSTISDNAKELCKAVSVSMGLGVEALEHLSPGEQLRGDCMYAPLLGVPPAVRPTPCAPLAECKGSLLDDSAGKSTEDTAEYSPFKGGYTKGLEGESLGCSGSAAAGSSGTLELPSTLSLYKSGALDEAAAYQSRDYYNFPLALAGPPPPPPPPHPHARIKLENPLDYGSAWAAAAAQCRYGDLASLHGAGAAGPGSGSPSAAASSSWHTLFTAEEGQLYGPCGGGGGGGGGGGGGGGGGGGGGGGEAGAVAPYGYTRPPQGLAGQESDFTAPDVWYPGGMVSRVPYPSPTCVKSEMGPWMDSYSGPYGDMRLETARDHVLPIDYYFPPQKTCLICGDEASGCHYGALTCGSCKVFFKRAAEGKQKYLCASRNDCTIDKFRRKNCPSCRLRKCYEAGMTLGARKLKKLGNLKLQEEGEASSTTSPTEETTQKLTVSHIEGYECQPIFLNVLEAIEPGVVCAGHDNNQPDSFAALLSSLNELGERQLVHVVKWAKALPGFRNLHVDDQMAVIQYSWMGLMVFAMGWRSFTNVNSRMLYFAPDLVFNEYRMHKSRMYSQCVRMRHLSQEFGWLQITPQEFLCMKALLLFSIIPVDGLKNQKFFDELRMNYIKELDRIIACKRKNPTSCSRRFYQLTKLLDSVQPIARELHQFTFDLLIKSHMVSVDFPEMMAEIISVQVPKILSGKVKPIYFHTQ
# Assay: qHTS assay to identify small molecule antagonists of the androgen receptor (AR) signaling pathway (AID 743035)
# Settings: HEK293 AR-UAS-bla, R1881-stimulated, beta-lactamase FRET, 16 h; series mostly up to 58.5 µM; activity change, negative = inhibition: at the top concentration
# Text: National Center for Advancing Translational Sciences [NCATS]
# NIH Chemical Genomics Center [NCGC]
# U.S. Environmental Protection Agency [EPA]
# National Institutes of Environmental Health Sciences [NIEHS]
# National Toxicology Program [NTP]
# U.S. Food and Drug Administration [FDA]
# Androgen receptor (AR), a nuclear hormone receptor, plays a critical role in AR-dependent prostate cancer and other androgen related diseases. Endocrine disrupting chemicals (EDCs) and their interactions with steroid hormone receptors like AR may cause disruption of normal endocrine function as well as interfere with metabolic homeostasis, reproduction, developmental and behavioral functions. To identify the compounds that inhibit AR signaling, GeneBLAzer AR-UAS-bla-GripTite cell line (Invitrogen, Carlsbad, CA, USA) containing a beta-lactamase reporter gene under control of an Upstream Activator Sequence (UAS) stably integrated into HEK293 cells was used to screen the Tox21 10K compound library.
# Tox21 Assay Protocol Summary:
# AR-bla cells were dispensed at 2,000 cells/5 uL of assay medium per well into black wall/clear-bottom 1536-well plates using a Multidrop Combi (ThermoFisher Scientific, Waltham, MA) dispenser. After the assay plates were incubated at a 37C and 5% CO2 for 4 hr, 23 nL of compounds dissolved in DMSO, positive controls or DMSO only was transferred to the assay plate by a Pintool station (Kalypsys, San Diego, CA), followed by addition of 1 uL of agonist (R1881) in culture medium using a Bioraptr Flying Reagent Dispenser (FRD) workstation (Beckman Coulter, Indianapolis, IN, USA). The plates were incubated at a 37C and 5% CO2 for 16 h. After 1 uL of LiveBLAzerTM B/G FRET substrate was added using a Bioraptr FRD, the plates were incubated at room temperature for 2 h and fluorescence intensity was measured by an Envision plate reader (PerkinElmer, Shelton, CT).
# On the % scale 0 is the no-effect control and ±100 the full control effect; potency means the concentration at half of the fitted maximal effect.
SMILES,Potency,"activity change, negative = inhibition"
CC(C)(C)c1cc(O)c(C(C)(C)C)cc1O,43.6 µM (active),–
N[C@H]1C(O)O[C@H](CO)[C@H](O)[C@@H]1O (some centres not stated),–,4.34% (inactive)
O=C(O)Cc1sc(-c2ccccc2)nc1-c1ccc(Cl)cc1,inactive,–
NC(N)=NN=C(/C=C/c1ccc([N+](=O)[O-])o1)/C=C/c1ccc([N+](=O)[O-])o1,5.35 µM (active),–
Cc1cc(NC(=O)C(=O)O)cc(C)c1Oc1ccc(O)c2c1CCC2,–,9.38% (inactive)
CCOc1nc2cccc(C(=O)O)c2n1Cc1ccc(-c2ccccc2-c2nn[nH]n2)cc1,–,5.28% (inactive)
O=C(Cl)c1ccc([N+](=O)[O-])cc1,–,-2.86% (inactive)
Cc1cc(C)c(S(=O)(=O)O)cc1N=Nc1cc(S(=O)(=O)O)c2ccccc2c1O,–,5.42% (inactive)
COCCOCCOCCOCCOC,–,-1.14% (inactive)
C=C(C)C(=O)OC(C)C,–,-6.35% (inactive)
O=C(O)COC(=O)Cc1ccccc1Nc1c(Cl)cccc1Cl,–,18.2% [at 27 µM] (inactive)
CC[C@]12CCCN3CCc4c(n(c5ccccc45)C(=O)C1)[C@@H]32,9.1 µM (active),–
CCC(C)N(C)C(=O)c1cc2ccccc2c(-c2ccccc2Cl)n1 (configuration not stated),28.2 µM (active),–
O=C(O)[C@@H]1[C@H]2C[C@H]3c4[nH]c5ccccc5c4CCN3C[C@@H]2CC[C@@H]1O,–,-0.849% [at 27 µM] (inactive)
CNCC[C@@H](Oc1ccccc1C)c1ccccc1,–,12.7% (inactive)
O=C(C(=O)c1ccc(Br)cc1)c1ccc(Br)cc1,–,-3.35% [at 27 µM] (inactive)
CC(C(=O)O)c1ccc(C(=O)c2ccccc2)s1 (configuration not stated),–,-2.72% [at 27 µM] (inactive)
CC(=O)SCc1ccco1,–,22% (inactive)
C1CCC2OC2C1 (configuration not stated),–,-1.11% [at 78.9 µM] (inactive)
CCCCCCc1ccc(N)cc1,24.5 µM (active),–
NC(=S)N/N=C/c1cccnc1,–,-5.08% (inactive)
COc1ccc(C(C)=O)cc1,–,9.19% [at 78.9 µM] (inactive)
CCCCCCCC/C=C\CCCCCCCC(N)=O,–,-0.921% (inactive)
CCN(CC)CCOC(=O)C1(c2ccccc2)CCCC1,–,-0.4% (inactive)
CC(C)c1ccc2c(C(C)C)cc(C(C)C)c(S(=O)(=O)O)c2c1,–,-4.16% [at 78.9 µM] (inactive)
CCCCCC/C=C/C=O,–,-7.04% (inactive)
CC(C)CCCC(C)CCO (configuration not stated),–,-1.42% (inactive)
